Among the data in PubChem BioAssay AID1347076 (National Center for Advancing Translational Sciences (NCATS), 2019) are Potency values, retold here.

About 13,000 (3.2%) of roughly 400,000 compounds were called active. Where a call stands in place of a potency, no number is given. Another 18% or so got no clear call; they are omitted. The sample holds actives, similar compounds and a random draw of the others, so the mix is not that of the screen. Calls come from the whole dose curve; as a rule, active = well fitted cell-killing curve with a large enough effect; inconclusive = small, poorly fitted or top-dose-only effect, or effect the other way; inactive = flat fitted curve, though single readings scatter.
Potency is the fitted concentration of half-maximal effect.

The test can be described thus: qHTS assay for MDR1-selective chemotherapeutics: Primary screen using the drug-selected MDR subline cells KB-V1. Note: nearly all actives have a fitted effect of over 60% in size. To be noted: KB-V1 MDR cells viability, CellTiter-Glo, 72 h; series mostly up to 46.1 µM. In short, it runs like this:
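Potencies derive from concentration-effect curves fitted to normalized luminescence (CellTiter-Glo) of KB-V1 cells treated for 72 h at 37 degrees C in phenol-red-free DMEM containing 10% FBS.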
With `Cc1cc(C)cc(Nc2ncnc3onc(-c4ccc(F)cc4)c23)c1`, the Potency result was “inactive”.
The entry for `COc1ccc(C(=O)NNC(=S)NC(=O)c2ccccc2[N+](=O)[O-])cc1` is “inactive”; for `Cc1ccc(S(=O)(=O)Cc2cc(-c3ccc(Cl)cc3)no2)cc1` it is “inactive”.
For `CCCN(CCC)CCNC(=O)c1cc2c(C)nc3ccccc3c2o1` the value was 14.1 µM (active); for `Cc1ccc(S(=O)(=O)N2CCN(S(=O)(=O)N3CCOCC3)CC2)cc1`, “inactive”; for `COc1ccc(C/C(C)=N/NC(=O)c2cc(C)oc2C)cc1`, “inactive”.
As for `Cc1nn(Cc2ccc(C(=O)N3N=C(C(F)F)CC3(O)C(F)F)cc2)c(C)c1[N+](=O)[O-]` (stereo not drawn), the Potency is 8.2 µM (active).
For `CNC(=S)N1N=C(c2ccccc2)CC1c1ccc(Br)cc1` (stereo not drawn), the Potency was 11.6 µM (active).
The entry for `Cc1ccc(CC2CC(=O)N(c3nc(C)cc(C)n3)C2=O)cc1` (stereo not drawn) is “inactive”.
On to `COc1cc2c3c(c1)/C(=C1/SC(=S)NC1=O)C(=O)N3C(C)(C)C=C2C`, for which the Potency was 9.2 µM (active).
As for `COc1cc2[nH]c(O)c(C=O)c2cc1OC`, the Potency entry is “inactive”.
For `CCCCCCNC(=O)O[C@H]1CN(C(=O)OC(C)C)N(C(=O)OC(C)C)[C@@H]2CN(S(=O)(=O)c3ccc(C)cc3)C[C@]12O` the value was “inactive”; for `SCc1nc2ccc(Cl)cc2[nH]1`, “inactive”; for `O=C(CSc1ccccc1)Nc1cccc(S(=O)(=O)N2CCOCC2)c1`, “inactive”.
The entry for `CCc1nn(CCCC(=O)NCc2ccccc2OC)c(=O)c2cc3occc3n12` is “inactive”.
`COc1ccc(C(=O)NCC[N+](C)(C)C)cc1`: the Potency entry was “inactive”.
As to `O=[N+]([O-])c1ccc(/C=C/c2ccc3cccnc3c2)cc1`, the Potency entry was “inactive”.
With `COc1ccc(CCCNC(=O)C2Cc3c(-c4cccc(C(N)=O)c4)ccnc3O2)cc1` (stereo not drawn), the Potency entry was “inactive”.
For `O=[N+]([O-])c1cc(C(F)(F)F)ccc1NN=C1CCCC1` the value was “inactive”; for `Cc1ccc(-c2nc(=N)sn2Cc2ccccc2)cc1`, “inactive”.
The entry for `CCN1CCCC1CNC(=O)c1ccc2c(c1)NC(=O)/C(=C\c1ccccc1F)S2` (stereo not drawn) is “inactive”; for `N#Cc1ccc(C(=O)Nc2nc(-c3cccs3)c(C(=O)C(F)(F)F)s2)cc1` it is 13 µM (active).
The entry for `C/C(=C\c1ccccc1)C1NC(=O)c2c(sc3c2CCCC3)N1` (stereo not drawn) is “inactive”; for `CCCCn1c(SCC(=O)NCC2CCCO2)nc2ccc(N3CCOCC3)cc2c1=O` (stereo not drawn) it is 3.66 µM (active); for `COc1cccc(C(NC(C)=O)c2nc(-c3ccccc3OC)cs2)c1` (stereo not drawn) it is “inactive”.
As to `COc1ccc(-c2nc(CCNC(=O)c3ccc(Br)o3)cs2)cc1`, the Potency result is “inactive”.
The entry for `COc1ccc(-c2coc3c(C(=O)NC(C)C)cccc23)c(C)c1` is “inactive”; for `CCN1CCN(c2c(Cl)cccc2NC(=O)c2ccc(Br)o2)CC1` it is “inactive”.
The entry for `O=C1NC(=Nc2ccc(Cl)cc2)SC1Cc1cccc(Cl)c1Cl` (stereo not drawn) is “inactive”; for `Cc1ccccc1CNC(=O)CSc1nnc(C)c2c(C)n(-c3ccccc3)nc12` it is “inactive”; for `Cn1c(=N)n(CC(O)c2ccccc2)c2ccccc21` (stereo not drawn) it is “inactive”.
For `Cn1c(=O)[nH]c(=O)c2c1nc(CN1CCN(c3ccccc3F)CC1)n2CCc1ccccc1`, the Potency result is “inactive”.
The entry for `Cc1c(C(=O)N(C)C)sc2c1c(=O)n(-c1ccc(F)cc1)c(=O)n2CC(=O)N(C)c1ccccc1` is “inactive”; for `CN(CC(=O)NNC(=O)CNC(=O)c1ccccc1Cl)S(=O)(=O)c1ccc(Cl)cc1` it is “inactive”.
The entry for `COc1ccc(NC(=O)CN(C)C(=O)c2cc(C)oc2C)cc1` is “inactive”; for `CCOc1cc(C(C(=O)NCC2CCCO2)N(C(=O)Cn2nnc3ccccc32)c2cccc(OC)c2)ccc1O` (stereo not drawn) it is “inactive”.
For `Cc1cccc(NC(=O)c2ccc(OCC(=O)NCc3ccccc3)cc2)c1C` the value was 14.6 µM (active); for `O=C(Nc1cccc(Cl)c1)c1cc([N+](=O)[O-])ccc1N1CCN(CCO)CC1`, “inactive”; for `CCOC(=O)c1cnc(SCC(=O)Nc2cccc(OC)c2)nc1N`, “inactive”.
With `CCCCN1C[C@H](c2ccc(Br)cc2)[C@@H](CC(=O)Nc2ccc(Br)cc2)C1=O`, the Potency result is “inactive”.
The entry for `CC1=C(C(=O)N(C(C)C)C(C)C)CC(CC(=O)NCC2CCCCC2)C(=O)N1Cc1ccccc1` (stereo not drawn) is “inactive”; for `COC(=O)C1NN=C(C(=O)c2ccc(Br)cc2)C1c1cccc(Br)c1` (stereo not drawn) it is 23.1 µM (active); for `CC1CC(C)CN(C(=O)CSc2nnc(CSc3ncccn3)n2C)C1` (stereo not drawn) it is “inactive”.
The entry for `COc1cccc(NC(=O)Nc2ccc(F)cc2)c1` is “inactive”; for `Cc1ccc2nc(NC(=O)C3CCN(S(=O)(=O)c4ccc5c(c4)oc(=O)n5C)CC3)sc2c1` it is “inactive”.
The figure for `CC(Oc1ccc2ccccc2c1)C(=O)NNC(=S)NC(=O)c1ccco1` (stereo not drawn) is 3.66 µM (active).
As to `CCN(CC)C(=O)CSc1nnc(-c2cccc(OC)c2)o1`, the Potency is 11.6 µM (active).
Regarding `O=C(NCCCNC(=O)c1ccccc1Cl)c1cnccn1`, the Potency entry was “inactive”.
For `COc1ccc2cc(CNc3ccc(OC)c(OC)c3)c(=O)n(CC(=O)Nc3ccccc3F)c2c1` the value was “inactive”.
The figure for `COC(=O)c1ccc2nc(-c3ccc(F)cc3)c(Cc3ccc(C)cc3)n2c1` is 9.2 µM (active); for `COc1ccc(NCc2nnc(SCc3ccccc3)n2-c2ccc(OC)cc2)cc1` it is 8.2 µM (active).
The entry for `Cc1ccc(S(=O)(=O)c2cn(Cc3ccccc3)c3cc(N4CCCC4)c(F)cc3c2=O)c(C)c1` is “inactive”; for `COc1ccc(C)cc1NC(=O)NCc1ccccn1` it is “inactive”; for `Nc1ncnc2c1ncn2[C@@H]1O[C@H](C(=O)NS(=O)(=O)c2c(Cl)nc3sccn23)[C@@H](O)[C@H]1O` it is “inactive”.
With `O=C1NC(c2cccc(Cl)c2)Nc2ccccc21` (stereo not drawn), the Potency was 8.2 µM (active).
The entry for `CCN(CC)CCN(C(=O)c1ccc2c(c1)CCCC2)c1nc2c(OC)cccc2s1` is “inactive”; for `CCOC(=O)c1c(NC(=O)CSc2nccc(=O)[nH]2)sc(C)c1C` it is “inactive”; for `CC1CCCN(CCOCCOc2ccccc2-c2ccccc2)C1` (stereo not drawn) it is 20.6 µM (active).
With `CC(C)CCNC(=O)C(C)N(C(=O)Cn1nnc(-c2ccc(F)cc2)n1)C1CCCC1` (stereo not drawn), the Potency result is “inactive”.
The figure for `O=C(CSc1ccccc1)Nc1cc(Cl)ccc1Oc1ccccc1` is 18.4 µM (active); for `O=C(CNC(=O)c1ccc(Br)o1)Nc1ccccc1` it is “inactive”.
`COc1ccccc1OCCOc1ccc(/C=N/n2cnnc2)cc1`: the Potency result is “inactive”.
The entry for `CCOc1cc(-c2nnc(SCC(=O)NC3CCCC3)nc2-c2ccc(OC)c(OCC)c2)ccc1OC` is “inactive”.
The figure for `CCOC(=O)c1cnc(SCC(=O)Nc2ccccc2C(=O)OC)nc1N` is 2.59 µM (active).
Take `CC(C)Cn1cc(-c2cncc3nccn23)cn1`: the Potency result was “inactive”.
The entry for `CN(C)c1ccc(/C=N\Nc2ccc([N+](=O)[O-])cc2[N+](=O)[O-])cc1Cl` is “inactive”; for `COc1ccc(-n2c(SCC(N)=O)nc3c(oc4ccccc43)c2=O)cc1` it is “inactive”; for `COc1ccc(C(CNC(=O)c2ccc(OCc3cscn3)cc2)N2CCCC2)cc1` (stereo not drawn) it is “inactive”.
Consider `Cc1csc(NCC(=O)c2c[nH]c3ccccc23)n1`, for which the Potency entry is “inactive”.
For the compound `O=C(c1ccccc1)N1CCN(c2cc(-c3ccccc3)nc3cc(-c4cccc(Cl)c4)nn23)CC1`, the Potency entry is “inactive”.
With `O=C(NCc1cccnc1)c1ccc2nc([C@@H]3O[C@H](CO)[C@H](O)[C@H](O)[C@H]3O)[nH]c2c1`, the Potency entry was “inactive”.
The entry for `Nc1ncnc2nnsc12` is “inactive”; for `CC(=O)Nc1ccc(CNc2nc(NCCN(C)C)nc3cc(-c4ccccc4)sc23)cc1` it is “inactive”.
As to `COc1ccc(CNC(=O)[C@H](Cc2c[nH]c3ccccc23)NC(C)=O)cc1OC`, the Potency entry is “inactive”.
The entry for `COc1ccc(N2CCN(C(=O)c3ccc4c(Cl)c5c(nc4c3)CCCC5)CC2)cc1` is “inactive”; for `COc1ccccc1CNC(=O)CCn1c(=O)sc2ccccc21` it is “inactive”.
For `Cc1ccc(C(=O)OCC(=O)NC2CCCCCCC2)cc1C` the value was “inactive”; for `O=C(c1ccccc1)c1cc(-c2ccccn2)c(N2CCOCC2)s1`, 8.2 µM (active).
For `CC1(C)Cc2cccc(OCC(N)=O)c2O1` the value was “inactive”; for `OC[C@@H]1O[C@H](n2cnc3c(SCc4ccccc4)ncnc32)[C@H](O)[C@H]1O`, “inactive”; for `CC(=O)C[C@@H]1OC[C@H](CO)N1S(=O)(=O)c1ccc(C)cc1`, “inactive”.
`Cc1ccc(NC(=O)c2ccco2)cc1`: the Potency entry is “inactive”.
For `OC(Cc1ccc2ccccc2n1)c1ccc(Cl)c(Cl)c1` (stereo not drawn), the Potency result is “inactive”.
Take `CC1Cc2ccccc2N1C(=O)Cn1cnc2ccccc2c1=O` (stereo not drawn): the Potency result is “inactive”.
For `CS(=O)(=O)Nc1ccc(C2=NN(S(C)(=O)=O)C(c3cccs3)C2)cc1` (stereo not drawn) the value was “inactive”; for `COc1cc(OC)cc(C(=O)N[C@H](C(=O)OCC(=O)NC(C)c2ccccc2)C(C)C)c1` (stereo partly drawn), 23.1 µM (active); for `O=C(NCc1nnnn1-c1ccc(Cl)cc1)c1ccc2c(c1)OCO2`, “inactive”.
With `COc1cc(OC)c(S(=O)(=O)Nc2ccccc2C(=O)O)cc1S(=O)(=O)Nc1ccccc1C(=O)O`, the Potency entry was “inactive”.
The figure for `Cc1ccc(S(=O)(=O)N2CCN(C(=O)CCC(=O)NC3CCCc4ccccc43)CC2)cc1` (stereo not drawn) is 23.1 µM (active).
Turning to `COc1ccc(-c2c(C#N)cnc(C)c2C)c(O)c1OC`, the Potency entry was “inactive”.
Regarding `CNc1cncc(-c2ccc(NS(C)(=O)=O)cc2)n1`, the Potency was 5.17 µM (active).
As for `CSc1ncnc2c1ncn2CCCNCc1cccs1`, the Potency entry is “inactive”.
In the case of `COc1cc(CNCc2ccc3c(c2)OCO3)c([N+](=O)[O-])cc1OC`, the Potency result is “inactive”.
For `CCc1ccc(NC(=O)CN2CCSc3ccc(S(=O)(=O)N4CCCC4)cc32)cc1` the value was 7.31 µM (active).
The entry for `CCC1=Nc2cc(C(=O)NCCN3CCCC3)ccc2Sc2ccc(C)cc21` is “inactive”; for `Cc1cc(Br)cn2c(Cc3cccc(F)c3)c(-c3cccc(Br)c3)nc12` it is “inactive”.
Take `COc1ccccc1NC(=O)C(CC(=O)O)Cc1cc(C)cc(C)c1` (stereo not drawn): the Potency entry was “inactive”.
With `CC1Cc2[nH][nH]c(=O)c2C(C2CCCC2)O1` (stereo not drawn), the Potency result was “inactive”.
For `CN(CC(=O)Nc1ccc(F)cc1)CC(=O)Nc1ccc(Cl)c(S(=O)(=O)N2CCOCC2)c1` the value was “inactive”; for `COc1ccc(NC(=O)CCCN2C(=O)CCn3nc(-c4cn(C)c5ccccc45)cc32)cc1OC`, “inactive”.
Regarding `CCOC(=O)c1ccc(-c2ccc(C(=O)Nc3cccnc3)o2)cc1`, the Potency result is “inactive”.
For `CCn1c(SCC(=O)Nc2ccc(C)cc2)nc2nc3c(cc2c1=O)CCCC3` the value was 0.651 µM (active); for `Cc1ccc(NC(=O)Nc2nnc(-c3ccncc3)s2)cc1`, “inactive”.
